Experiment [1] deals with T1, Serine/threonine-protein kinase D2 (Homo sapiens) (UniProt Q9BZL6).
T1 sequence (whole entry): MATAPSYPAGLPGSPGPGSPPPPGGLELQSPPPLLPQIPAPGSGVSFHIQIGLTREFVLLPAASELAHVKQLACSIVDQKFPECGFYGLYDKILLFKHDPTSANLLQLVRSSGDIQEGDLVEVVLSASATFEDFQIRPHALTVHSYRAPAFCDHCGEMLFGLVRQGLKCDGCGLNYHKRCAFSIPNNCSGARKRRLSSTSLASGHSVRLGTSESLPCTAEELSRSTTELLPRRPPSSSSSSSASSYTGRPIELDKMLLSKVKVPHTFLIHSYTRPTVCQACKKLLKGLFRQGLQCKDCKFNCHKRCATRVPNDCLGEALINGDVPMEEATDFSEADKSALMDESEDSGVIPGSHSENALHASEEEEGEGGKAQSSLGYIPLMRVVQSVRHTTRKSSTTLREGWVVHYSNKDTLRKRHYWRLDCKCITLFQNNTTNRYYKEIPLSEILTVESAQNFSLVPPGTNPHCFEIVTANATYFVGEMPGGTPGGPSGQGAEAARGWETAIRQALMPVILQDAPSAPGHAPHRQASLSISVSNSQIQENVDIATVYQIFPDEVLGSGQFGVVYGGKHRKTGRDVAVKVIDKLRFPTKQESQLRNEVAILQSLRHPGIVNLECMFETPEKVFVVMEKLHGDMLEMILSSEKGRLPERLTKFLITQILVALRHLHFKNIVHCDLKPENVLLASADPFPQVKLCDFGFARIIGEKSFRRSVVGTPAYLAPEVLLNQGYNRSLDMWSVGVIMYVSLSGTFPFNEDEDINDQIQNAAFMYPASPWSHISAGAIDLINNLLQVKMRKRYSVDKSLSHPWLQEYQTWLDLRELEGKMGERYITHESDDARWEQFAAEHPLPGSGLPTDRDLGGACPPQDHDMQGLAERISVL
As to conditions: at 1 µM.

For experiment [2], the target named is T2, Serine/threonine-protein kinase D3 (Homo sapiens) (UniProt O94806).
T2 sequence (whole entry): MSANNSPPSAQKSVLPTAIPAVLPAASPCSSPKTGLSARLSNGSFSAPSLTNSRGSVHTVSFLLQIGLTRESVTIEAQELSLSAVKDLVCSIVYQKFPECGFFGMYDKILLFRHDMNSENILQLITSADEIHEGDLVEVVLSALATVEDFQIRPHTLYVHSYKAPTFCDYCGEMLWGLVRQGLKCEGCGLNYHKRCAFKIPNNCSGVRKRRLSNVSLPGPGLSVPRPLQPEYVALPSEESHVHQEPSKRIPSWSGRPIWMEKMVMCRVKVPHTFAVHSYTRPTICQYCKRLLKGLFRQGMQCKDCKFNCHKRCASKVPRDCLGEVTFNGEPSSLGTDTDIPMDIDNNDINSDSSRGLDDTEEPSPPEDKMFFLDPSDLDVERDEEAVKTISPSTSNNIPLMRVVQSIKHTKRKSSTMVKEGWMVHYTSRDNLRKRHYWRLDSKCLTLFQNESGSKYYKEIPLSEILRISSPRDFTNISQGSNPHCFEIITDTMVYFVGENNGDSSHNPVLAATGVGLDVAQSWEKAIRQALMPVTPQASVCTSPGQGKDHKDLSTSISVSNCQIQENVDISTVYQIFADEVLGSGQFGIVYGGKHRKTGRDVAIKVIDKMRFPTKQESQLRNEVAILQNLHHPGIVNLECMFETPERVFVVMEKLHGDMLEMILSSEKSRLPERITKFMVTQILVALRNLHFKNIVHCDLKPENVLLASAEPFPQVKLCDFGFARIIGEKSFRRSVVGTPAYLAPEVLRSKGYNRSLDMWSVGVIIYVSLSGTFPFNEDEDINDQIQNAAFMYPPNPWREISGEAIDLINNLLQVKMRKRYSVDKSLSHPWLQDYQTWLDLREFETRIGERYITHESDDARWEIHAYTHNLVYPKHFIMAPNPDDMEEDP
To be noted: at 0.1 µM.

Experiment [3] deals with T2, Serine/threonine-protein kinase D3 (Homo sapiens). As to conditions: at 1 µM.
Experiment [4] has as its target T3, cGMP-dependent protein kinase 1 (Homo sapiens) (UniProt Q13976).
T3 sequence (whole entry): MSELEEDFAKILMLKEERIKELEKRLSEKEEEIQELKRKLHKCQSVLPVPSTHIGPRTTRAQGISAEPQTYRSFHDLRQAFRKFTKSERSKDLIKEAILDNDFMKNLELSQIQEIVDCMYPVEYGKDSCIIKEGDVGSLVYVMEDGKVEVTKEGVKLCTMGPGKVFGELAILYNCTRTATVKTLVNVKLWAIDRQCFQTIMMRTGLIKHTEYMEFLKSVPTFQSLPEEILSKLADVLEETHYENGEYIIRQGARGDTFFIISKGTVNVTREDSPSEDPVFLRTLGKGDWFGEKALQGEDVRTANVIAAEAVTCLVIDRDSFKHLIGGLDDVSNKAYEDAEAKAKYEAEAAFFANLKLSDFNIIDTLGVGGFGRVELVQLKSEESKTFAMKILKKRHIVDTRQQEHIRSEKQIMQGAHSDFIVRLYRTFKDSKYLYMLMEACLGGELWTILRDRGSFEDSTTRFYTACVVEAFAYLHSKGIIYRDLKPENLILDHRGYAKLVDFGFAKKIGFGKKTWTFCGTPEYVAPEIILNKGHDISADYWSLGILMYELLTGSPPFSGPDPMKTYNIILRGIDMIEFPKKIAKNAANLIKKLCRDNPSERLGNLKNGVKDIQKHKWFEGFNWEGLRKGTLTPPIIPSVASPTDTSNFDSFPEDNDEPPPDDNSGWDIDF
To be noted: at 0.1 µM.

Experiment [5] deals with T3, cGMP-dependent protein kinase 1 (Homo sapiens). As to conditions: at 1 µM.
The target in experiment [6] is T4, cGMP-dependent protein kinase 2 (Homo sapiens) (UniProt Q13237).
T4 sequence (whole entry): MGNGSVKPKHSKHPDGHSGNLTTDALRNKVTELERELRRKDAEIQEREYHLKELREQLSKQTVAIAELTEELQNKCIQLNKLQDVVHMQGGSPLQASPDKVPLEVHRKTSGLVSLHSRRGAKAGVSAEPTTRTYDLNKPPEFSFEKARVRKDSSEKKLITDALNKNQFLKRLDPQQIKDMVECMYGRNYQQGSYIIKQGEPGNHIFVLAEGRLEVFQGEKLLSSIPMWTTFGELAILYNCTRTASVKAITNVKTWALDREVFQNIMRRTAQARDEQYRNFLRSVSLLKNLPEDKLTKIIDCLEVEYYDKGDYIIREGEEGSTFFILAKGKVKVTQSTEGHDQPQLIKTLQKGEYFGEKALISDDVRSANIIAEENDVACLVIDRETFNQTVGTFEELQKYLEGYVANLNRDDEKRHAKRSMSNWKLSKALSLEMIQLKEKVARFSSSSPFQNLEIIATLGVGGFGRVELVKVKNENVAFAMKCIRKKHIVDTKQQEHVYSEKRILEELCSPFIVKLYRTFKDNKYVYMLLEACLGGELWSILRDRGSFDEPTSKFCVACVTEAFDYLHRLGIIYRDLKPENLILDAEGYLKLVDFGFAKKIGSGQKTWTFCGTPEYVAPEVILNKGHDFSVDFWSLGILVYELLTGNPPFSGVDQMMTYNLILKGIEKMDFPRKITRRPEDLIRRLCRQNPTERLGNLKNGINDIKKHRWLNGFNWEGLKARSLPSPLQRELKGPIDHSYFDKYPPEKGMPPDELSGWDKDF
To be noted: at 0.1 µM.

Experiment [7] deals with T4, cGMP-dependent protein kinase 2 (Homo sapiens). To be noted: at 1 µM.
For experiment [8], the target named is T5, cAMP-dependent protein kinase catalytic subunit PRKX (Homo sapiens) (UniProt P51817).
T5 sequence (whole entry): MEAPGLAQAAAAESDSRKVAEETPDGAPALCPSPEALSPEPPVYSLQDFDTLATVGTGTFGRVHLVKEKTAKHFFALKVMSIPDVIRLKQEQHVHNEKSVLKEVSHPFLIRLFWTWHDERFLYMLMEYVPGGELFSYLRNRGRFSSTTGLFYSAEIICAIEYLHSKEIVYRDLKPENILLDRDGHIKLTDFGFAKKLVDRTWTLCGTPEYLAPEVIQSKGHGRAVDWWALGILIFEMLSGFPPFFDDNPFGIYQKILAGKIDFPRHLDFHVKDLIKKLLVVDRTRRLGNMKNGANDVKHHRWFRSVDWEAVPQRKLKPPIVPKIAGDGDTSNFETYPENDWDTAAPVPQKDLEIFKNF
As to conditions: at 0.1 µM.

The target in experiment [9] is T5, cAMP-dependent protein kinase catalytic subunit PRKX (Homo sapiens). To be noted: at 1 µM.
Experiment [10] addresses Rho-associated protein kinase 1 (Homo sapiens) (UniProt Q13464). As to conditions: at 0.1 µM.
Experiment [11] has the same target. As to conditions: at 1 µM.
Experiment [12] deals with Rho-associated protein kinase 2 (Homo sapiens) (UniProt O75116). To be noted: at 0.1 µM.
Chain of Rho-associated protein kinase 2 (Homo sapiens) (O75116 whole entry, looked up): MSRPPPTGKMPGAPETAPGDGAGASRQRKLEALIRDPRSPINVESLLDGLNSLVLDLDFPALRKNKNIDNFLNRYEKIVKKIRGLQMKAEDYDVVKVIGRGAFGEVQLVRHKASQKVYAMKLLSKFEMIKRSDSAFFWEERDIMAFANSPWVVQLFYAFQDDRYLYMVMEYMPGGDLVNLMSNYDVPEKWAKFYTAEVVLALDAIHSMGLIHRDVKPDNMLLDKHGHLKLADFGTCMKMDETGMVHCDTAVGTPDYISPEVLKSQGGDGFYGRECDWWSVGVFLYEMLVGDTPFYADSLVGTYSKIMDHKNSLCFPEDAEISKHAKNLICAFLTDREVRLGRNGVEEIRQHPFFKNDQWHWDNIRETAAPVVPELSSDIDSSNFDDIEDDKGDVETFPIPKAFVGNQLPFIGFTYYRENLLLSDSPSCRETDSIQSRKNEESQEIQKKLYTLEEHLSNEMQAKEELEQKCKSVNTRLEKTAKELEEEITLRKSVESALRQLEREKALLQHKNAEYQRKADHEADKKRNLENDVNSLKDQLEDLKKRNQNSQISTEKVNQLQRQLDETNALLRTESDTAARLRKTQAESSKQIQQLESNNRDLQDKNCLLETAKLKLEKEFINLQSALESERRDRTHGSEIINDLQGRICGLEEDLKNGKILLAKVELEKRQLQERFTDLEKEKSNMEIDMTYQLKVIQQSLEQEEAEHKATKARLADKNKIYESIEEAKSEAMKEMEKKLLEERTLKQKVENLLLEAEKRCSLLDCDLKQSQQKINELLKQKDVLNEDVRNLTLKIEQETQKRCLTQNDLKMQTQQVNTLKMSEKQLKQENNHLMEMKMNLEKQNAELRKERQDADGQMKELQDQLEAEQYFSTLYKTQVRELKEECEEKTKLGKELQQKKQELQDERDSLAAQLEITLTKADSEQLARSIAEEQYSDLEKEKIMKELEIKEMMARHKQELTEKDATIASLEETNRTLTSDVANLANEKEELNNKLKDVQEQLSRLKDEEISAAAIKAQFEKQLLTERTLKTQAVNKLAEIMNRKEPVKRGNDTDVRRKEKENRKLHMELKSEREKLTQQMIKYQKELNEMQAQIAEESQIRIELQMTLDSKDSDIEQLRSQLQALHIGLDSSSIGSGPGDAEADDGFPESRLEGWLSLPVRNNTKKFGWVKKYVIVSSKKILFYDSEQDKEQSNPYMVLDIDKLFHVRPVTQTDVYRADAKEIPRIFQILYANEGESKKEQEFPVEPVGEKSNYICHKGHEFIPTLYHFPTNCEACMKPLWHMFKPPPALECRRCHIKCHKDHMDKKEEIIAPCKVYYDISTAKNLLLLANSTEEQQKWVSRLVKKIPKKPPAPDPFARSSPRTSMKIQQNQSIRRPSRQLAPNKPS
Experiment [13] shares this target. As to conditions: at 1 µM.
For experiment [14], the target named is Ribosomal protein S6 kinase alpha-1 (Homo sapiens) (UniProt Q15418). To be noted: at 0.1 µM.
Chain of Ribosomal protein S6 kinase alpha-1 (Homo sapiens) (Q15418 whole entry): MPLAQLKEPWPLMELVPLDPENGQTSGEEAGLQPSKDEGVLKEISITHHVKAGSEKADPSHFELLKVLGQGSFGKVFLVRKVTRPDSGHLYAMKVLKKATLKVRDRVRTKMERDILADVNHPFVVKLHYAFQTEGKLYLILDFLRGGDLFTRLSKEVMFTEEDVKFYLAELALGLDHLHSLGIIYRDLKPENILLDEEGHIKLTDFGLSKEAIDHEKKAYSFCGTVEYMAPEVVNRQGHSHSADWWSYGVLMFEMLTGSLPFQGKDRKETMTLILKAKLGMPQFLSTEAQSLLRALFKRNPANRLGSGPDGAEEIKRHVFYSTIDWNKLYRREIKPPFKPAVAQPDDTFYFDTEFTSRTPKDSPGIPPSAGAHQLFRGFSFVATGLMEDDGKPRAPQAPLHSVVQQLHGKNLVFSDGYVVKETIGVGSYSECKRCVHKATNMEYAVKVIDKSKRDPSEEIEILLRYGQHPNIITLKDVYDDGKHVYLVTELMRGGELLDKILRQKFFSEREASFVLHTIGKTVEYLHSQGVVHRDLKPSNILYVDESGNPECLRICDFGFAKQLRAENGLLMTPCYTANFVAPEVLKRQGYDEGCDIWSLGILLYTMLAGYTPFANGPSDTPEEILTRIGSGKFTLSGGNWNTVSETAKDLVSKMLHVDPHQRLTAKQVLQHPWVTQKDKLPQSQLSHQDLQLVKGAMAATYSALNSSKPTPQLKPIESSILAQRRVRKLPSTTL
Experiment [15] shares this target. To be noted: at 1 µM.
Experiment [16] addresses Ribosomal protein S6 kinase alpha-3 (Homo sapiens) (UniProt P51812). To be noted: at 0.1 µM.
For experiment [17] the target is unchanged. To be noted: at 1 µM.
Experiment [18] concerns the target Ribosomal protein S6 kinase alpha-2 (Homo sapiens) (UniProt Q15349). To be noted: at 0.1 µM.
Experiment [19] shares this target. To be noted: at 1 µM.
Experiment [20] concerns the target Ribosomal protein S6 kinase alpha-6 (Homo sapiens) (UniProt Q9UK32). To be noted: at 0.1 µM.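 Note: reported value is the mean inhibition of RSK4, from the GSK PKIS kinase inhibitor screen.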

Chain of Ribosomal protein S6 kinase alpha-6 (Homo sapiens) (Q9UK32 whole entry): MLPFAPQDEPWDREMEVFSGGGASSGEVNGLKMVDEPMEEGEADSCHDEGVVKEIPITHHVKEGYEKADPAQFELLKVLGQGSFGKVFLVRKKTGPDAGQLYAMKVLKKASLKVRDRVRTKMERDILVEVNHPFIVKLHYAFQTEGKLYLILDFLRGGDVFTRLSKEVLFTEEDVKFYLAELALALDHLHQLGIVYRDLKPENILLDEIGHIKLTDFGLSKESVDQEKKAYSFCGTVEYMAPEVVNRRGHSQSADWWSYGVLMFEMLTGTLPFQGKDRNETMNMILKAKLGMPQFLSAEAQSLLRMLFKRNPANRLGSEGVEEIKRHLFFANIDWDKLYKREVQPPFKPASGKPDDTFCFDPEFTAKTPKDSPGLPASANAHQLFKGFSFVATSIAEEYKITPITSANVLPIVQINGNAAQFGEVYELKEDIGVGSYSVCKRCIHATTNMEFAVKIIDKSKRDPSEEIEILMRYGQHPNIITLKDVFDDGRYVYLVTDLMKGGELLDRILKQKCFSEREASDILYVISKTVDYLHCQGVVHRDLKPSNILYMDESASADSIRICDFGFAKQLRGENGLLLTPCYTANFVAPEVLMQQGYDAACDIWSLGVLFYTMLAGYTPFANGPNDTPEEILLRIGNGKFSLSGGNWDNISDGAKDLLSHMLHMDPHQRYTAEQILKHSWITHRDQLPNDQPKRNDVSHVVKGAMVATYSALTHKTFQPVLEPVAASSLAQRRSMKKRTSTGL
Chain of Ribosomal protein S6 kinase alpha-3 (Homo sapiens) (P51812 whole entry): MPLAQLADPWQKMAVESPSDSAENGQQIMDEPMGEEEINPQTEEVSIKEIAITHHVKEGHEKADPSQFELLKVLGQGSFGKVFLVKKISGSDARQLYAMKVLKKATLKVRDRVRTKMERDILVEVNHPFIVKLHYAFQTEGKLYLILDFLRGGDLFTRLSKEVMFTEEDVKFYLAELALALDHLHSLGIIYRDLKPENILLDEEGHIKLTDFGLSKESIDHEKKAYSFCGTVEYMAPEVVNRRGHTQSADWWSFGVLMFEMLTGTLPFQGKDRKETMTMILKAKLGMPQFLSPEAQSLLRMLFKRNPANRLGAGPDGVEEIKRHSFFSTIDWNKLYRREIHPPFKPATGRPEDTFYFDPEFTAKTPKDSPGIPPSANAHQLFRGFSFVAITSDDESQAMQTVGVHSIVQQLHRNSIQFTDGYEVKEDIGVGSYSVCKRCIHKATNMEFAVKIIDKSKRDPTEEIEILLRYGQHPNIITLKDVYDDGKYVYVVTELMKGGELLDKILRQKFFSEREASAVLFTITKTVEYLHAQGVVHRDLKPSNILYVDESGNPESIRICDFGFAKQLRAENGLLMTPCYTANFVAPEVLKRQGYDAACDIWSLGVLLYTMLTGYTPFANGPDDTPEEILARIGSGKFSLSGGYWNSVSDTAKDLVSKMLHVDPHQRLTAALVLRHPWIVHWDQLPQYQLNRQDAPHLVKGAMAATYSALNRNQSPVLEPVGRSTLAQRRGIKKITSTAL
Chain of Rho-associated protein kinase 1 (Homo sapiens) (Q13464 2-1354 limits assumed): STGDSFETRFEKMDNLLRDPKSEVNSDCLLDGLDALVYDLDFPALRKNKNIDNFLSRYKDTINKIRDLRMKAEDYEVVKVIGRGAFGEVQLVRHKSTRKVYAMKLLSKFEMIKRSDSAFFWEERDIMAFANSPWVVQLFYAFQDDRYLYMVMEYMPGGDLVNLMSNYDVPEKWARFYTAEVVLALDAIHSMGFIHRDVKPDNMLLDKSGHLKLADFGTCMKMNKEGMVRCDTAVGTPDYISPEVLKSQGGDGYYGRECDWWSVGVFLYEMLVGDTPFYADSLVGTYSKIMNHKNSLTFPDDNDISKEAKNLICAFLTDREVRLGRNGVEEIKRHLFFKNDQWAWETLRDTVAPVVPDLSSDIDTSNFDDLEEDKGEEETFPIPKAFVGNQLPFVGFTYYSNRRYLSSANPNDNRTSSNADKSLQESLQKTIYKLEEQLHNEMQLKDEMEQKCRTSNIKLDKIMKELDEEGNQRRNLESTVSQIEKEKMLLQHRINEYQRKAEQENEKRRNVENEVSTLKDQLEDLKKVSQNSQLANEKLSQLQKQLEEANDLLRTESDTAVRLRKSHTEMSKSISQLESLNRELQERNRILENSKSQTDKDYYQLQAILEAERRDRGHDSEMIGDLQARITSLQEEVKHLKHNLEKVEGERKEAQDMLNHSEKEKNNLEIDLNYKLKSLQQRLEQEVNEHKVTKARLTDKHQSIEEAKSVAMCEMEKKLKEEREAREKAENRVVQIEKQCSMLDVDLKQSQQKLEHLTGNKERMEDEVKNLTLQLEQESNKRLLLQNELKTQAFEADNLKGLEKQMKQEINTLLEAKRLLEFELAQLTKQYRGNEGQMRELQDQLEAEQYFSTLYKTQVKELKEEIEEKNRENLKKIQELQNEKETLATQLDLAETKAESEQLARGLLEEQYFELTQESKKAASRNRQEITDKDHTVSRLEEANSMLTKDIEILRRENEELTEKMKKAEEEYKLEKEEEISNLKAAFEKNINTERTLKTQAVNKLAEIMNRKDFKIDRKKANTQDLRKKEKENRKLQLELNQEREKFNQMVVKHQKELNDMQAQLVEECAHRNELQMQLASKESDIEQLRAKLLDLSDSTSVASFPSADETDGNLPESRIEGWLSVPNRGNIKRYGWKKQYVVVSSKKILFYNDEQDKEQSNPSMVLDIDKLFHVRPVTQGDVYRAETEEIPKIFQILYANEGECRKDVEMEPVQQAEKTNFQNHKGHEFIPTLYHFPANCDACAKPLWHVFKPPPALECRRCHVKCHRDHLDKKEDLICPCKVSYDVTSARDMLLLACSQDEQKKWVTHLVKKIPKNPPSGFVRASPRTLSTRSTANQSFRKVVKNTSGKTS

Take `CS(=O)(=O)CCNCc1ccc(-c2ccc3ncnc(Nc4ccc(OCc5cccc(F)c5)c(C(F)(F)F)c4)c3c2)o1`: the inhibition in [1] turned out to be 5.13%; in experiment [2], 4.32%; in experiment [3], 3.88%; in experiment [4], 2.84%; in [5], 5.15%; in [6], 1.78%. The inhibition in experiment [7] was found to be 3.11%; in experiment [8] it was 2.44%; in [9], 4.07%; in experiment [10] it was 1.46%; in experiment [11] it was 1.61%; in [12], 3.57%. Further, the inhibition was determined as 4.82% in [13]; 2.12% in experiment [14]; 2.08% in experiment [15]; 1.34% in experiment [16]; 1.93% in experiment [17]; 2.39% in experiment [18]. Besides, the values for the inhibition in experiment [19] and in experiment [20] were 2.88% and 1.6%, respectively.
For `NS(=O)(=O)c1ccc(N/N=C2\C(=O)Nc3ccc(C(=O)NCCc4c[nH]cn4)cc32)cc1`, the inhibition in [1] came to 32.9%; in [2] it was 7.41%; in experiment [3], 38.6%; in experiment [4], 23.6%; in [5], 70.1%; in experiment [6] it was 9.57%. The inhibition in experiment [7] turned out to be 50.8%; in [8], 2.93%; in experiment [9], 12.2%; in experiment [10] it was 1.37%; in [11], 7.56%; in [12] it was 3%. In addition, the inhibition in [13] turned out to be 12.4%; in [14], 3.37%; in experiment [15], 12%; in experiment [16] it was 2.21%; in experiment [17], 11.9%; in experiment [18] it was 5.36%. Further, the inhibition turned out to be 23.5% in experiment [19] and 4.08% in [20].
Turning to `CCn1c(-c2nonc2N)nc2c(N3CCCC3)nccc21`, the inhibition in [1] was -0.31%; in experiment [2], -0.29%; in [3], 0.75%; in [4] it was 0.96%; in [5] it was 3.63%; in experiment [6] it was 1.09%. Besides, the inhibition is 9.26% in [7]; 0.17% in [8]; 0.74% in [9]; 3.22% in experiment [10]; 22.2% in experiment [11]; 3.86% in experiment [12]. Further, the inhibition was 30.6% in [13]; 0.29% in experiment [14]; 7.82% in experiment [15]; 0.44% in [16]; 4.5% in experiment [17]; -0.11% in experiment [18]. Further, the inhibition in experiment [19] is 7.05%; in [20], -0.21%.

These data come from ChEMBL document CHEMBL1961873, “Compounds: GSK PKIS; Assays: Nanosyn kinase panel” (2012).
